Screening data (PubChem BioAssay)
Hits are enriched below; roughly 4.2% of the tested compounds scored in any of these assays.
NALP1 yeast inh: NALP1 inhibition | S. cerevisiae NALP1/ASC/caspase-1 growth, X-gal OD620, 72 h | inhibition, % at 10 µM | hit rate 0.61% among 280,000 | AID 2071; in the data active = inhibition mostly above about 24%, no sharp cut-off; inactive = mostly below about 32%
tim23-1 inh: tim23-1 yeast growth inhibition | S. cerevisiae tim23-1 growth, BacTiter-Glo luminescence, 24 h | inhibition, % at 20 µM | hit rate 1.3% among 330,000;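 active = growth inhibition of the mutant yeast at or above 50%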;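 also: temperature-sensitive mutant grown at 25 °C; plate controls were DMSO-treated mutant yeast for no effect and medium wells lacking yeast for full effect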
tim10-1 inh: inhibits growth of tim10-1 mutant yeast; S. cerevisiae tim10-1 ts strain growth, BacTiter-Glo, 24 h; inhibition, % at 20 µM; hit rate 2.2% among 330,000;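 active = inhibition of at least 40%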;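 also: mutant grown at 25 °C; 0% = DMSO wells with yeast and 100% = wells holding no yeast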
TIM10 inh: growth inhibitors of TIM10 yeast strain. S. cerevisiae TIM10 strain growth, BacTiter-Glo luminescence, 24 h. inhibition, % at 10 µM. hit rate 1.4% among 330,000;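 active = inhibition of 40% or more at the single tested concentration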;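 also: wild-type TIM10 isogenic control strain grown at permissive 25 °C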
V-ATPase pH: yeast V-ATPase proton transport regulation by pHLuorin; response, % at 10 µM; hit rate 0.37% among 350,000; S. cerevisiae, pHLuorin cytosolic pH fluorescence; AID 504577; in the data active = response mostly above about 7.3%, no sharp cut-off; inactive = mostly below about 5.4%; also: actives read high
NALP3 yeast inh: NALP3 inhibition in yeast | hit rate 0.39% among 330,000 | inhibition, % at 10 µM | AID 2825 | Yeast reconstituted NLRP3/ASC/caspase-1, beta-gal luminescence, 24 h;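 active = inhibition of 50% or more; inactive = inhibition below 50%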;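 also: plate controls were induced DMSO wells for no effect and uninduced yeast grown without galactose for full effect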
tim10-1 confirm: tim10-1 yeast growth inhibition, confirmed. AID 463213. S. cerevisiae tim10-1 ts strain growth, BacTiter-Glo, 24 h. shares compounds with tim10-1 inh. hit rate 56% among 7,400. inhibition, % at 20 µM;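 active = inhibition of yeast growth at or above a set limit in either of two repeat tests at 20 µM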;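 also: tim10-1 mutant grown at permissive 25 °C to find synthetic lethal compounds; 0% = DMSO yeast wells and 100% = medium wells without yeast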
Numbers without * were called inactive; / = not tested or not shown.

SMILES	NALP1 yeast inh	tim23-1 inh	tim10-1 inh	TIM10 inh	V-ATPase pH	NALP3 yeast inh	tim10-1 confirm
COc1ccc2cc(/C=C3\SC(=S)NC3=O)c(N3CCOCC3)nc2c1	17.1	44.8	42.0*	36.3	3.3	24.5	39.2*
Cc1cccc(Nc2nc(N)nc(-c3oc4ccccc4c3C)n2)c1	5.8	40.6	41.5*	15.4	-2.8	30.8	10.1
COc1ccc(CCNC(=O)c2cccnc2Cl)cc1OC	/	-6.5	10.3	13.3	1.3	8.2	/
Cc1ccc(/C=N/n2cnc3sc4c(c3c2=O)CCCC4)o1	9.4	17.0	12.9	6.9	-1.5	13.5	/
CC1CCN(S(=O)(=O)c2ccc3c(c2)NC(=O)CS3)CC1	0.9	46.0	41.7*	23.0	0.7	2.7	22.6
O=C1c2ccccc2-c2cccc(C(=O)N3CCCCCC3)c21	37.3	35.4	32.1	33.2	1.3	1.4	/
O=[N+]([O-])c1cc(CN2CCN(c3cccc(C(F)(F)F)c3)CC2)c2cccnc2c1O	5.9	41.9	47.7*	20.3	6.0	4.9	8.9
CCCN(C(=O)CCl)C1=CCCCC1	-4.8	-4.4	-18.3	-1.0	-1.5	7.8	/
COc1ccccc1OCc1nc2ccccc2n1C	9.9	15.6	20.5	-1.2	5.1	28.2	/
N/C(=N\OC(=O)c1cccc([N+](=O)[O-])c1)c1cccnc1	13.7	4.9	31.4	18.2	-3.6	1.4	/
CCC1(C)Cc2sc3c(=O)[nH]c(=S)[nH]c3c2CO1 (centres undefined)	-16.6	8.0	8.8	-10.7	1.3	21.6	/
C/C(=N\Nc1cc(C(F)(F)F)ccc1Cl)c1ccccc1O	9.4	25.3	46.7*	33.3	-0.5	-0.9	38.3*
O=C1OCC/C1=C\NCCCN/C=C1\CCOC1=O	/	/	/	/	0.5	/	/
Cc1nn(Cc2ccc([N+](=O)[O-])cc2)c(=O)n1N(C)c1ncc(C(F)(F)F)cc1Cl	6.2	27.1	42.7*	23.8	-50.1	4.7	26.9*
Cc1cc(C)c(C)c(SCC(=O)Nc2oc(C)c3c(C)n[nH]c(=O)c23)c1C	/	14.8	21.7	13.4	1.4	3.2	/
COc1cc(/C=C(\NC(C)=O)C(=O)N2CCCCC2)ccc1OC(C)=O	-7.9	7.5	-1.6	-0.8	4.2	13.3	/
CCC(CO)Oc1cc(NC(=O)c2ccccc2[N+](=O)[O-])c2ncn(C(C)C)c2c1 (centres undefined)	/	-6.7	0.6	4.5	2.7	1.6	/
CNc1ccc(Br)cc(C(=O)/C=C/c2cccc(OC)c2OC)c1=O	-82.8	32.6	41.7*	20.4	-2.9	6.3	33.6*
C/C(=N\NC(=S)Nc1c(C)cccc1C)c1cc2ccccc2o1	3.7	9.7	41.8*	37.4	-2.8	42.7	27.8
COc1ccccc1N1CCN(C2CCCN(C(=O)Cn3cccn3)C2)CC1 (centres undefined)	24.6	1.6	-9.5	10.3	1.7	-4.8	/
Cc1ccc(NS(=O)(=O)c2ccc(-c3cnc(C4CC4)o3)cc2)cc1	11.8	26.8	40.4*	-14.6	-4.5	37.9	-10.6
COC(=O)c1ccc(N2CCN(S(=O)(=O)c3ccccc3)CC2)c([N+](=O)[O-])c1	41.3	30.5	42.4*	3.2	-0.5	12.8	14.9
O=C(NCc1ccccc1C(F)(F)F)c1cccc2c1C(=O)c1ccc(N3CCCCC3)cc1S2(=O)=O	/	-13.4	-3.5	-9.3	-1.2	10.3	/
CCOC(=O)/C=C/C(=O)Nc1ccc(S(=O)(=O)N2CCCCCC2)cc1	3.0	38.6	44.4*	29.4	-1.3	10.6	34.0*
CC(C)(C)NC(=S)N/N=C/c1c(Cl)cccc1Cl	24.7	32.5	40.5*	36.9	-1.0	16.9	20.8
SMILES	NALP1 yeast inh	tim23-1 inh	tim10-1 inh	TIM10 inh	V-ATPase pH	NALP3 yeast inh	tim10-1 confirm
CN1C(=O)C2C(c3ccc(N(C)C)cc3)=NN(Cc3ccccc3)C2C1=O (centres undefined)	-18.2	-5.6	-17.2	-11.0	5.0	25.9	/
COc1ccc(NS(=O)(=O)c2ccc(SC)cc2)cc1	/	19.7	18.5	-6.9	-3.5	8.7	/
COc1ccc(/C=C(\C#N)C(=O)NCC2CCCO2)cc1OC (centres undefined)	22.6	46.1	40.0*	22.8	2.3	-1.7	10.8
CCN(CC)C(=S)NC(=O)c1ccc(OC)c(Br)c1	25.1	27.2	43.6*	17.7	1.6	16.6	19.1
O=S(=O)(NCCSc1ccc(Cl)cc1)c1ccc2c(c1)OCCO2	15.4	30.3	56.0*	24.3	-2.4	8.1	49.2*
CC(C)(C)c1ccc(C(=O)NC2CCN(Cc3ccccc3)CC2)cc1	9.1	11.4	-25.8	-27.2	-1.7	17.6	/
O=C(CN1C(=O)c2ccc([N+](=O)[O-])cc2C1=O)Nc1ccccc1N1CCCC1	/	10.7	2.2	10.1	-1.1	10.2	/
Cc1cccc(C2NC(c3cccc(C)c3)C(C)C(=O)C2C)c1 (centres undefined)	-4.7	-11.0	6.7	-21.3	-2.3	11.7	/
Nc1c(C(=O)NCc2ccc3c(c2)OCO3)c2nc3ccccc3nc2n1CCCN1CCOCC1	16.4	8.1	43.7*	4.5	-15.7	5.6	29.4
COc1ccccc1N1CCN(C(=O)c2oc3cc(C)cc(C)c3c2C)CC1	-24.9	30.5	44.9*	28.0	-1.1	6.0	27.5
CCN1CCn2c3c(c4cccc(C)c42)CCCC31 (centres undefined)	-1.1	0.5	-0.3	-2.8	0.1	20.5	/
O=C1CC(N2CCCCCC2)C(=O)N1c1ccc(F)cc1 (centres undefined)	36.9*	33.2	53.6*	38.7	-0.8	-6.5	45.0*
Cc1sc(N/N=C/c2ccco2)nc1-c1ccccc1	26.8	23.9	42.7*	37.0	-0.7	26.1	19.5
O=S(=O)(O)c1cc(O)c2c(O)c(N=Nc3cc(Cl)ccc3O)c(S(=O)(=O)O)cc2c1	-11.9	31.3	31.7	22.9	2.0	23.0	/
CCOC(=O)c1ccc(N2C(=O)CC(N3CCC(Nc4ccc(F)cc4)CC3)C2=O)cc1 (centres undefined)	-2.6	15.2	56.6*	35.0	-0.8	32.1	50.3*
Cc1sc2nc[nH]c(=S)c2c1-c1ccccc1	-4.9	-4.2	40.1*	25.2	1.4	3.8	-1.3
COc1cccc(Nc2nc(N)nc(-c3oc4ccccc4c3C)n2)c1	-3.3	7.6	17.8	14.6	-0.2	31.7	/
COc1ccc(CNCc2cc(Cl)ccc2O)cc1	/	8.6	24.2	-3.0	-1.8	3.3	/
COc1ccccc1NC(=O)c1ccccc1C(=O)N(C)Cc1ccccc1	/	3.7	-8.4	-4.4	-2.4	18.9	/
Nc1c(Br)c(=O)[nH]c(=O)n1-c1ccccc1	2.6	-3.7	1.7	9.0	2.6	21.6	/
